Drawing on PubChem BioAssay (EPA / NIEHS), this text covers outcome and AC50 for twelve molecules.

The source made the active and inactive calls. How the source made its calls: active means hit-call score of the fitted dose curve at least 0.9, where 1 is the maximum; inactive means score below 0.9.

The nature of this assay: APR_HepG2_CellLoss_24hr: Apredica 24-hour HepG2 Assay for Cell Loss (AID 2282908).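 On AC50: fit in both directions so a hit may be cell loss or gain.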 The conditions noted are these: high-content imaging. Summed up:
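10-pt dose, 0.39–200 uM, n=2/plate; DMSO 0.5% v/v final as negative control. Fix 3.7% formaldehyde 30 min RT, permeabilize 0.5% Triton X-100, stain Hoechst 33342 2 ug/mL, image 20x. Nuclear count, bidirectional fit vs DMSO.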
With `NC(=O)Cn1c(=O)cc(CCN2CCN(c3nccc4sccc34)CC2)c2ccc(F)cc21`, the result was inactive.

The term AC50 denotes the concentration giving half of the maximal activity seen. For the molecule `CNCc1cc(F)ccc1Oc1ccc(Cl)c(Cl)c1`, the AC50 was 101 µM (active).

As for `Cc1cccc(Nc2cc(Cl)nc(SCC(=O)O)n2)c1C`, the call was inactive.

On to `CCOC(=O)CCC(=O)OCC`, for which the molecule was classed as inactive.

For the molecule `C1CCC(SSC2CCCCC2)CC1`, the AC50 was 77.9 µM (active).

As to `COCCOC[C@H](CC1(C(=O)NC2CCC(C(=O)O)CC2)CCCC1)C(=O)Oc1ccc2c(c1)CCC2` (some centres not stated), the outcome was inactive.

With `O=C(N[C@@H](Cc1ccccc1)[C@@H](O)C(=O)N1C[C@@H](O)[C@@H](O)C1)c1cc2cc(Cl)ccc2[nH]1`, the result was inactive.

For `CCCCCCCCCCCCCCCC`, the outcome was inactive.

Regarding `CC(C)c1ccc(C(=O)N=C(N)N)cc1S(C)(=O)=O`, the outcome was inactive.

As for `Cc1ccc(Cl)cc1`, the call was inactive.

For the molecule `CC1=C(/C=C/C(C)=C/C=C/C(C)=C/CO)C(C)(C)CCC1`, the AC50 was 90.6 µM (active).

With `Nc1nc(N)c2nc(CNc3ccc(C(=O)N[C@@H](CCC(=O)O)C(=O)O)cc3)cnc2n1`, the result was inactive.
